Laboratory results: PubChem BioAssay (NCATS)
Several values for one entry are separate records, joined by “and”; a condition that tells them apart may be missing. Equal entries are not always repeated. Inconclusive results are not listed. For some assays here: Potency and affinity values are given separately. Activity calls are given as the source filed them. Unless noted, the rule behind the calls is not given here.

Key:
[1] = Ebola virus entry assay, green fluorescence channel
[2] = Ebola virus entry assay, blue channel fluorescence
[3] = Ebola virus entry assay, ratio channel
[4] = Ebola virus entry assay, green channel fluorescence
[5] = Ebola virus entry assay, reporter ratio channel; AC50: Channel type: primary unless noted; outcome: Channel type: primary unless noted
[6] = Ebola virus entry assay, blue channel (ratio component)
[7] = qHTS profiling for inhibitors of Plasmodium falciparum (3D7) proliferation (AID 743322);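 note: infected erythrocytes exposed to compound for 72 h before lysis; 100% = DMSO vehicle wells and 0% = 0.29 µM artemisinin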; conditions: P. falciparum 3D7 proliferation; at 28.7 µM (top of the series)
Method in brief: (§1)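 Parasite DNA was quantified by SYBR Green I fluorescence (ex 485, em 535 nm) after overnight lysis in saponin/Triton buffer at room temperature. Cultures at 0.3% parasitemia and 2.5% hematocrit were first exposed to compound for 72 h at 37 C; signals were normalised to artemisinin (0.29 uM) and vehicle wells.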

[8] = qHTS profiling for inhibitors of Plasmodium falciparum (DD2) proliferation (AID 743323); conditions: lower = more inhibition; at 28.7 µM (top of the series)
Method in brief: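 P. falciparum Dd2-infected erythrocytes (0.3% parasitemia, 2.5% hematocrit) exposed 72 h at 37 C, 5% CO2. Lysis with SYBR Green, overnight at room temperature, fluorescence 485/535 nm; normalized to 0.29 uM artemisinin and DMSO.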

[9] = qHTS profiling of the MIPE4 collection as inhibitors of Plasmodium falciparum (3D7) proliferation (AID 743344);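 note: scaled between DMSO vehicle wells and 0.29 µM artemisinin as full inhibition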; conditions: P. falciparum 3D7 in erythrocytes, SYBR Green DNA fluorescence, 72 h; at 28.5 µM (top of the series) unless noted
Method in brief: as §1

[10] = qHTS profiling of the MIPE4 collection as inhibitors of Plasmodium falciparum (DD2) proliferation (AID 743345); conditions: P. falciparum Dd2 in erythrocytes, SYBR Green DNA, 72 h; at 28.5 µM (top of the series) unless noted
Method in brief: as §1

[11] = qHTS profiling of the MIPE4 collection as inhibitors of Plasmodium falciparum (DD2) proliferation (Rep 2) (AID 743346); conditions: P. falciparum Dd2 in erythrocytes, SYBR Green DNA, 72 h; at 28.5 µM (top of the series) unless noted
Method in brief: as §1

[12] = qHTS profiling of the MIPE4 collection as inhibitors of Plasmodium falciparum (HB3) proliferation (AID 743347);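 note: plate controls were DMSO vehicle wells for no effect and artemisinin wells for full effect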; conditions: P. falciparum HB3 in erythrocytes, SYBR Green DNA, 72 h; at 28.5 µM (top of the series) unless noted
Method in brief: as §1

[13] = qHTS assay for cell viability of HEK293 cells (AID 743288; active = well fitted curve in the direction sought with a large enough effect; an effect the other way counts as inactive or inconclusive; note: % is set by controls: 0 for no effect and ±100 for the full control effect; nearly all actives have a fitted effect of over 50% in size); conditions: ATP luminescence (CellTiter-Glo), 18 h; max response: stronger effect = lower value
Method in brief: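 Quantitative high-throughput screen: compounds were pinned onto parental HEK293 cells (2,000 per well) after a minimum 5 h settling at 37 C, incubated 18 h at 37 C, and intracellular ATP measured by luciferase luminescence.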

[14] = qHTS assay for cell viability of the p53RE-bla HCT-116 cell line (AID 743292; active = well fitted curve in the direction sought with a large enough effect; an effect the other way counts as inactive or inconclusive; note: % is set by controls: 0 for no effect and ±100 for the full control effect; nearly all actives have a fitted effect of over 55% in size); conditions: p53RE-bla HCT-116 viability, ATP luminescence, 16 h; series mostly up to 95 µM
Method in brief: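 CellSensor p53RE-bla HCT-116 cells (4,000/well) pre-incubated 5 h at 37 C, then exposed to compounds in DMSO for 16 h at 37 C. Viability read as ATP content by CellTiter-Glo luminescence after 30 min at room temperature.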

[15] = qHTS profiling for inhibitors of Plasmodium falciparum (HB3) proliferation (AID 743324; active = well fitted curve in the direction sought with a large enough effect; an effect the other way counts as inactive or inconclusive;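 note: 100% = DMSO vehicle wells and 0% = artemisinin-treated control wells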); conditions: Plasmodium falciparum HB3 blood-stage proliferation; at 28.7 µM (top of the series)
Method in brief: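 SYBR Green fluorescence (485 ex/535 em) of lysed cultures, incubated overnight at room temperature in the dark, quantifies parasite DNA. Infected erythrocytes at 0.3% parasitemia and 2.5% hematocrit were exposed 72 h; values normalized to DMSO and 0.29 uM artemisinin controls.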
Throughout, for efficacy: 0% is about no effect.

CC[N+]1(C)CCCC(OC(=O)C(O)(c2ccccc2)c2ccccc2)C1 (stereo unspecified)
inactive: efficacy [1] 26% | outcome [2] | outcome [3] | outcome [4] | outcome [5] | outcome [6]

CCN(CC)C(=O)N[C@@H]1C=C2c3cccc4[nH]cc(c34)C[C@@H]2N(C)C1
active: AC50 [5] 31.6 µM
inactive: efficacy [1] 16% | outcome [2] | outcome [3] | outcome [4] | outcome [6]

Cc1ncc(CNC(=O)N(CCCl)N=O)c(N)n1
inactive: efficacy [1] 16.2% | outcome [2] | outcome [3] | outcome [4] | outcome [5] | outcome [6]

CC(C)(N)Cc1ccc(Cl)cc1
inactive: efficacy [1] 29.5% | outcome [2] | outcome [3] | outcome [4] | outcome [5] | outcome [6]

NCCc1cc(O)c(O)cc1O
inactive: efficacy [1] -42% | outcome [3] | outcome [4]
active: AC50 [2] 25.1 µM | AC50 [5] 39.8 µM

Clc1cccc(N2CCNCC2)c1
inactive: efficacy [1] 26.6% | outcome [2] | outcome [3] | outcome [4] | outcome [5] | outcome [6]

N#CC(C#N)=Cc1ccc(O)c(O)c1
inactive: efficacy [1] -17.1% | outcome [2] | outcome [3] | outcome [4] | outcome [5] | outcome [6]

O=C(NC(O)C(Cl)(Cl)Cl)NC(O)C(Cl)(Cl)Cl (stereo unspecified)
inactive: efficacy [1] 18% | outcome [2] | outcome [3] | outcome [4] | outcome [5] | outcome [6]

NN=C(N)N
inactive: efficacy [1] -37.7% | outcome [2] | outcome [3] | outcome [4] | outcome [5] | outcome [6]

O=[N+]([O-])c1ccc(O)c2ncccc12
active: AC50 [2] 31.6 µM | AC50 [3] 28.2 µM | AC50 [5] 28.2 µM
inactive: efficacy [1] -18.6% | outcome [4]

Cn1ccc2cc3c(cc21)CCN3C(=O)Nc1cccnc1
inactive: efficacy [1] -35.6% | outcome [2] | outcome [3] | outcome [4] | outcome [5] | outcome [6]

CCCCOCCOCCOCc1cc2c(cc1CCC)OCO2
inactive: efficacy [1] -21% | outcome [2] | outcome [3] | outcome [4] | outcome [5] | outcome [6]

CC(C)NCC(O)c1ccccc1Cl (stereo unspecified)
inactive: efficacy [1] 16.7% | outcome [2] | outcome [3] | outcome [4] | outcome [5] | outcome [6]

C=CCN1CC[C@]23c4c5ccc(O)c4O[C@H]2C(=O)CC[C@@]3(O)[C@H]1C5
inactive: efficacy [1] 15.7% | outcome [2] | outcome [3] | outcome [4] | outcome [5] | outcome [6]

Cn1cnc2c(F)c(Nc3ccc(Br)cc3Cl)c(C(=O)NOCCO)cc21
inactive: efficacy [1] 24.6% | outcome [2] | outcome [3] | outcome [4] | outcome [5] | outcome [6]

CC(=O)Nc1cc([As](=O)(O)O)ccc1O
inactive: efficacy [1] 15.5% | outcome [2] | outcome [3] | outcome [4] | outcome [5] | outcome [6]

Cn1cc(C2=C(c3cn(C4CCN(Cc5ccccn5)CC4)c4ccccc34)C(=O)NC2=O)c2ccccc21
6.8%: growth, % of control [12]
11.5%: parasite growth, % of DMSO control [9]
19.9%: parasite growth remaining, % of DMSO control (lower = more inhibition) [10]
94.2%: remaining parasite growth % (stronger effect = lower value) [7]
21.1%: parasite growth, % of control (lower = inhibition) [11]
inactive: efficacy [1] 36.4% | outcome [2] | outcome [3] | outcome [4] | outcome [5]
70%: activity, percent of control [8]

C[C@]12CCC(=O)C(O)=C1CC[C@@H]1[C@@H]2CC[C@]2(C)C(=O)CC[C@@H]12
90.5%: remaining parasite growth % (stronger effect = lower value) [7]
71.8%: activity, percent of control [8]
inactive: max response [13] -3.27% | Potency [14] | efficacy [1] -14% | outcome [2] | outcome [3] | outcome [4] | outcome [5] | outcome [6]
108%: remaining proliferation (% of control), lower = more inhibition [15]

CCn1cc(C(=O)O)c(=O)c2ccc(C)nc21
inactive: efficacy [1] 67.7% | outcome [2] | outcome [3] | outcome [5]

OCCOc1ccccc1
inactive: max response [13] -3.53% and -2.57% and -13.5% | Potency [14] | efficacy [1] -12.5% | outcome [2] | outcome [3] | outcome [4] | outcome [5] | outcome [6]

CN1C[C@H](CNC(=O)OCc2ccccc2)C[C@@H]2c3cccc4c3c(cn4C)C[C@H]21
inactive: efficacy [1] 74.4%
active: AC50 [2] 6.31 µM | AC50 [3] 3.98 µM | AC50 [5] 3.98 µM

C=CC(=O)Nc1cc2c(Nc3ccc(F)c(Cl)c3)ncnc2cc1OCCCN1CCOCC1
inactive: efficacy [1] 99.2%
active: AC50 [2] 3.16 µM | AC50 [3] 2.82 µM | AC50 [5] 2.82 µM

Oc1cccc2cccnc12
inactive: max response [13] -19.7% | Potency [14] | efficacy [1] -17.8% | outcome [2] | outcome [3] | outcome [4] | outcome [5]

NCC(O)c1ccc(O)cc1 (stereo unspecified)
inactive: max response [13] 1.63% | Potency [14] | efficacy [1] -25.6% | outcome [2] | outcome [3] | outcome [4] | outcome [5] | outcome [6]

CC(CCc1ccccc1)NC(C)C(O)c1ccc(O)cc1 (stereo unspecified)
active: AC50 [2] 35.5 µM | AC50 [3] 35.5 µM | AC50 [5] 35.5 µM
inactive: efficacy [1] 36.4%

CC(C)C[C@H](NC(=O)[C@H](CCc1ccccc1)NC(=O)CN1CCOCC1)C(=O)N[C@@H](Cc1ccccc1)C(=O)N[C@@H](CC(C)C)C(=O)[C@@]1(C)CO1
inactive: efficacy [1] -41%
active: AC50 [2] 0.316 µM | AC50 [3] 0.708 µM | AC50 [5] 0.708 µM

Nc1ccncc1
inactive: max response [13] -3.71% | Potency [14] | efficacy [1] -10% | outcome [2] | outcome [3] | outcome [4] | outcome [5] | outcome [6]

CCOP(=S)(OCC)Oc1cc(C)nc(C(C)C)n1
inactive: max response [13] 0.702% and -4.39% | Potency [14] | efficacy [1] 13.4% | outcome [2] | outcome [3] | outcome [4] | outcome [5] | outcome [6]

COC[C@@H](NC(C)=O)C(=O)NCc1ccccc1
inactive: efficacy [1] -31.5% | outcome [2] | outcome [3] | outcome [4] | outcome [5] | outcome [6]
737%: growth, % of control [12]
371%: parasite growth, % of DMSO control [9]
165%: parasite growth, % of control (lower = inhibition) [11]
113%: parasite growth remaining, % of DMSO control (lower = more inhibition) [10]

CC[N+](CC)(CC)CC
inactive: efficacy [1] -18.6% | outcome [2] | outcome [3] | outcome [4] | outcome [5] | outcome [6]

CCCCC(CC)CN=C(N)NC(N)=NCCCCCCN=C(N)NC(N)=NCC(CC)CCCC (stereo unspecified)
inactive: efficacy [1] -201% | outcome [3] | outcome [5]
active: AC50 [2] 11.2 µM

CN(C)CCc1ccc(O)cc1
111%: parasite growth, % of control (lower = inhibition) [11]
95.5%: parasite growth remaining, % of DMSO control (lower = more inhibition) [10]
104%: growth, % of control [12]
inactive: efficacy [1] -10.6% | outcome [2] | outcome [3] | outcome [4] | outcome [5] | outcome [6]
103%: parasite growth, % of DMSO control [9]

OC1(c2ccc(Cl)c(C(F)(F)F)c2)CCN(CCCC(c2ccc(F)cc2)c2ccc(F)cc2)CC1
active: AC50 [2] 5.01 µM | AC50 [3] 2.82 µM | AC50 [5] 2.82 µM
inactive: efficacy [1] -169%

CCCN1CCC[C@@H]2Cc3nc(N)ncc3C[C@H]21
active: AC50 [2] 39.8 µM | AC50 [5] 39.8 µM
inactive: efficacy [1] 40.4% | outcome [3]

Cc1cc(OCCOCC[N+](C)(C)Cc2ccccc2)ccc1C(C)(C)CC(C)(C)C
active: AC50 [2] 8.91 µM | AC50 [3] 3.98 µM | AC50 [5] 3.98 µM
inactive: efficacy [1] -204%

COc1cc(Nc2c(C#N)cnc3cc(OCCCN4CCN(C)CC4)c(OC)cc23)c(Cl)cc1Cl
inactive: efficacy [1] 56%
active: AC50 [2] 2.82 µM | AC50 [3] 1.41 µM | AC50 [5] 1.41 µM
